Screening results from PubChem.
HIF-2a inh: blocks HIF-2a reporter activity; 786-0 RCC cells HIF-2a reporter, luciferase luminescence, overnight; inhibition, % at 18.8 µM; actives 0.72% (n = 360,000); AID 624352;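 active means inhibition of the luminescence signal of 40% or more relative to plate controls, in a single-dose primary screen at 18.75 µM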
TWEAK Fn14 block: TWEAK-Fn14 signaling inhibition | TWEAK-stimulated Fn14 reporter cells, luciferase luminescence, 8 h | inhibition, % at 10 µM | actives 2% (n = 360,000); in the data active means inhibition above about 50%
aSyn UTR inh: 5' untranslated region of α-synuclein, MLPCN primary screen; alpha-synuclein 5'UTR reporter, inhibitor activity; inhibition, % (tested at 7.5 µM); actives 0.82% (n = 300,000); AID 1813; in the data active means inhibition above about 60%;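 further: H4 neuroglioblastoma cells stably carrying SNCA 5'UTR luciferase fusion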
HSP90 inh: inhibitors of HSP90 luciferase refolding in rabbit reticulocyte lysate. inhibition, % at 5.6 µM. AID 1789. actives 0.91% (n = 290,000). luciferase refolding luminescence, 3 h;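 active means inhibition above the screen-wide mean plus 3 SD, computed separately per campaign, cut at about 16% in these data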;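 further: inhibitors lower the luminescence because luciferase stays unfolded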
TROY signal inh: inhibitors of TROY-dependent NF-kB signaling; Q293 LMP1-TROYcd NF-kB luciferase reporter, 4 h; inhibition, % at 10 µM; actives 0.98% (n = 360,000);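 active means compounds whose plate-normalised and pattern-corrected inhibition of the luciferase reporter signal at the single screening dose is 50% or more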
TRAIL sens C8: sensitizes caspase-8 expressing cells to TRAIL | NB7+C8 cells + TRAIL, ATPlite viability luminescence | inhibition (viability loss, TRAIL sensitization), % at 10 µM | actives 1% (n = 360,000);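 active means compounds causing at least 50% loss of cell viability in the single-dose screen, relative to plate controls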
Hits are given with their value; . = inactive; / = not tested or not shown; ! = not confirmed by another sample. Sampled rows, rich in hits. Any-hit rate of the full collection: about 3.9%.

SMILES	HIF-2a inh	TWEAK Fn14 block	aSyn UTR inh	HSP90 inh	TROY signal inh	TRAIL sens C8
O=C(C1CCCCC1)N1CCN=C1SCc1cccnc1	.	.	.	.	.	.
CCN(C(=O)CSc1nnc(-c2cccc(F)c2)n1N)c1c(N)n(Cc2ccccc2)c(=O)[nH]c1=O	.	.	/	/	.	.
Cc1cccc(NC(=S)NN2CCN(C)CC2)c1C	.	.	.	.	.	.
COc1ccccc1-c1cc(NC=O)c2ncc(-c3ccc(F)cc3)n2c1	.	55.3	/	/	.	.
CCCCCCCCCS(=O)(=O)N/N=C/c1cccc([N+](=O)[O-])c1	.	.	.	.	51	.
CCOc1ccc2c(ccc(/C=C/c3cc(C)c4cccnc4c3O)[n+]2C)c1	.	.	/	/	.	.
Cc1ccc(-n2cccc2/C=C2/C(=N)N3C(=NC2=O)SN=C3S(C)(=O)=O)cc1	.	.	.	.	.	.
c1ccc(CCNc2ncnc3ccccc23)cc1	.	68	.	.	.	.
CN(C)c1ccc(C=Nc2ccccc2C(N)=O)cc1	.	.	/	.	.	85
Cc1ccccc1N1C(N)=NC(N)=NC1(C)C	/	/	.	.	/	/
O=C(NCc1nc2ccccc2[nH]1)C1=C[C@@H](c2csc3ccccc23)C[C@@H](OCc2ccc(CO)cc2)O1	.	57	.	.	.	.
CC(=O)Nc1ccc(S(=O)(=O)NNc2ccc([N+](=O)[O-])cc2)cc1	.	.	.	.	.	.
O=C(C[C@H]1CC[C@@H]2[C@H](COC[C@H](O)CN2C(=O)c2cnccn2)O1)NCc1ccc(Cl)cc1	.	/	/	/	/	.
FC(F)(F)c1nnc2c(Sc3ccccc3)nc3ccc(Cl)cc3n12	.	53.1	.	.	.	.
O=C(Nc1sc2c(c1C(=O)O)CCCCC2)c1ccccc1	.	64.4	.	.	.	.
Cc1ccc(-n2nnnc2C(Cl)(Cl)c2nnnn2-c2ccc(C)cc2)cc1	.	.	.	.	60	.
Cc1ccc(C(O)c2ncc(-c3ccc4ccccc4c3)[nH]2)cc1F (configuration not stated)	.	.	/	/	.	.
CCOC(=O)c1c(NC(=O)c2ccco2)n(C2CCCCC2)c2nc3ccccc3nc12	.	88	.	.	71	.
Cc1c(NC(=O)c2ccc(C(C)(C)C)cc2)cccc1[N+](=O)[O-]	.	.	.	.	.	.
CCCCCCCC(=O)Nc1ccc(C(=O)N/N=C/c2cccc([N+](=O)[O-])c2)cc1	.	.	76	.	.	57
CN(C)c1ccnc2c[cH-]cc12.[Fe].c1ccc(-[c-]2[c-](-c3ccccc3)[c-](-c3ccccc3)[c-](-c3ccccc3)[c-]2-c2ccccc2)cc1 (configuration not stated)	.	.	.	/	.	89!
COc1ccc(S(=O)(=O)N2CCCc3ccccc32)cc1OC	.	55.9	.	.	60.2	.
Cc1nc2cc(Nc3nnc(-c4ccccc4)c4ccccc34)ccc2n1C	.	.	.	.	.	75.4
Cc1ccccc1-n1nc2c(c1NC(=O)c1ccc3c(c1)OCO3)CS(=O)(=O)C2	.	.	.	.	.	.
CC(C)c1ccc(C2C3=C(COC3=O)Nc3cc4c(cc32)OCO4)cc1 (configuration not stated)	.	.	123	.	.	.
SMILES	HIF-2a inh	TWEAK Fn14 block	aSyn UTR inh	HSP90 inh	TROY signal inh	TRAIL sens C8
Cc1nc(N)sc1-c1csc(Nc2ncccn2)n1	.	50.3	.	.	.	.
O=C(CSc1nc2nn(-c3ccccc3)c(=O)c-2c2n1CCCCC2)c1ccc(OC(F)F)cc1	.	.	/	/	.	.
c1ccc(COc2ncnc3c2ncn3CCCN2CCN(c3ncccn3)CC2)cc1	.	.	/	/	.	.
O=C(/C=C/Nc1ccc(F)cc1)c1cccs1	.	.	.	.	.	61.4
CCCCCOC(=O)Nc1nnc(CCCCC)s1	.	.	.	.	.	.
O=C(NCC1COc2ccccc2O1)c1cccc(S(=O)(=O)N2CCN(c3ccccc3)CC2)c1 (configuration not stated)	.	.	/	/	.	.
Cc1cc(NC(=O)c2ccc(S(=O)(=O)N3CCCC3)cc2)nc2c1c(=O)oc1ccccc12	.	.	.	.	.	55
COc1ccccc1N1CCN(C(=O)c2cc3c(C)nc4ccccc4c3o2)CC1	.	.	.	.	51	.
Oc1ccc(C[C@H]2CNC(=S)N2CC2CCCN2C[C@H](Cc2ccc(O)cc2)N2C[C@H](Cc3ccc(O)cc3)N(CC3CCCCC3)C2=S)cc1 (some centres not stated)	.	96	/	/	.	.
